Screening results (PubChem BioAssay)
KDM5B inhibitor – inhibitors of human KDM5B histone demethylase. Q9UGL1. KDM5B demethylase, FDH-coupled NADH fluorescence (FDH is formaldehyde dehydrogenase). Potency, µM (titrated, usually from 57.7 µM), hits mostly inhibitors. 2.6% of 220,000 active. AID 1347165; active means well fitted inhibition curve with a large enough effect; further: 0% is about no effect; nearly all actives have a fitted effect of over 70% in size
Target sequence (Q9UGL1 whole entry, looked up): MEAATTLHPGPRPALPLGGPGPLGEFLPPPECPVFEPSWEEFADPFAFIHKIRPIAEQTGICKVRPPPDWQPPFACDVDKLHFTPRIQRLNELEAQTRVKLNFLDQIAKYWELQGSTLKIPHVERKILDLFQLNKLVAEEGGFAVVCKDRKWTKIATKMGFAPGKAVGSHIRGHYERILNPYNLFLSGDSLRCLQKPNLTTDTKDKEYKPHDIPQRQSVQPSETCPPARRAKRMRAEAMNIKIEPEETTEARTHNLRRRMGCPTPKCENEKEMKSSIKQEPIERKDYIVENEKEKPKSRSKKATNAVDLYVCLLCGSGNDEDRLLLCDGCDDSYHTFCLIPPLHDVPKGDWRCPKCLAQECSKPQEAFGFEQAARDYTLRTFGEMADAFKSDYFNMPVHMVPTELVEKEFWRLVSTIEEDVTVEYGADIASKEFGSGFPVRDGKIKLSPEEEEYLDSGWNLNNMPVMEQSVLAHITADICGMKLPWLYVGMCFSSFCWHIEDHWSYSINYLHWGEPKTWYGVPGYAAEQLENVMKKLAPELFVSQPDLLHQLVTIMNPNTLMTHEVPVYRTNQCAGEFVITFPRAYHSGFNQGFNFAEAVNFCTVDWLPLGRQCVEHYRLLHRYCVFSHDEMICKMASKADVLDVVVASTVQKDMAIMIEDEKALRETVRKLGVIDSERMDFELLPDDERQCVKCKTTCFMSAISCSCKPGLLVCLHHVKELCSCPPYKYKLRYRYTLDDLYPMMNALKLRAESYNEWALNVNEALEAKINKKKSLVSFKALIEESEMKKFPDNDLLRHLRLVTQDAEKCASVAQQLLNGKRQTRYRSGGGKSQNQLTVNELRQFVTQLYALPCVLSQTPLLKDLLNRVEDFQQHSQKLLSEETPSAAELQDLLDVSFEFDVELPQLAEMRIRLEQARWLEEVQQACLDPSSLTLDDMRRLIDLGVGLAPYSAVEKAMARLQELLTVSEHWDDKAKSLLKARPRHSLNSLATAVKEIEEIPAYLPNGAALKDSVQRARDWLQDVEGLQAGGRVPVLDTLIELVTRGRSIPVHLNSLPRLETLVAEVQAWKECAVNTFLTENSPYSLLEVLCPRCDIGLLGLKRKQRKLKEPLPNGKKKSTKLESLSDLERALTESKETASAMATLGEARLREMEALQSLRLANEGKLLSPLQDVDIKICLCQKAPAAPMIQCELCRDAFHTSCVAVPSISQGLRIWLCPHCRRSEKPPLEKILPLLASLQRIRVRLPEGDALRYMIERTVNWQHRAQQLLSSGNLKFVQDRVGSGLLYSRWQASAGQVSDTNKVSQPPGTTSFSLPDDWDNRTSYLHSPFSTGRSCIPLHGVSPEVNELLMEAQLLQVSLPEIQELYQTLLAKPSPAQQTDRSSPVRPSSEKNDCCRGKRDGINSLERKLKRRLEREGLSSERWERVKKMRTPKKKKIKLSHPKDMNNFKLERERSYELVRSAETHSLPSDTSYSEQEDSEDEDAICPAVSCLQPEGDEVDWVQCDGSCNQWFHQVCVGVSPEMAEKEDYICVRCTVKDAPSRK
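Here, H3K4me3 peptide (12.5 µM in substrate mix) is demethylated by KDM5BΔAP, 200 nM final, after 10 min compound exposure. Formaldehyde product is coupled through FDH (0.25 U/mL in mix) to NADH fluorescence; 30-min ΔRFU feeds dose-response curves.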
Starred values were filed as active, the others as inactive; i = inactive. The full list was thinned out, with hits kept by preference. Potency means the concentration at half of the fitted maximal effect.

SMILES | KDM5B inhibitor
O=C(CCc1c[nH]c2ccccc12)N1CCC(c2noc(C3CC3)n2)C1 (centres undefined) | i
Nc1nc(CN2CCN(C(=O)c3cc(F)cc(F)c3)CC2)nc2ccccc12 | i
O=C(Nc1cnc(-c2cccc(Cl)c2)nc1)c1ccc(F)cc1F | i
COc1cccc(-c2nc3cc4c(cc3cc2CN2CCCOCC2)OCO4)c1OC | 28µM*
COc1ccc(/C=C/C(=O)OCC2C(COC(=O)/C=C/c3ccc(OC)c(OC)c3)C2(Cl)Cl)cc1OC (centres undefined) | i
COc1ccccc1C(=O)N1CC(Oc2cccc(-c3nc(-c4ccccc4)no3)c2)C1 | 22µM*
CCN(CC)S(=O)(=O)c1cccc(NS(=O)(=O)c2ccc3ccccc3c2)c1 | i
O=C1CCN(Cc2ccc(C(F)(F)F)cc2)CCCC(c2nc(-c3cccnc3)no2)CCN1 (centres undefined) | i
Cc1ccc(S(=O)(=O)NCCO)c2ccccc12 | i
COc1ccc(CCNC(=O)c2c(C)noc2-c2ccco2)cc1OC | i
CC1(C)NC(=O)N(CCC(=O)Nc2cccc3cccnc23)C1=O | i
O=C(NCc1cccnc1)c1nc(-c2cccc(F)c2)c2cnccn12 | 22µM*
Cc1ccc(C(=O)Nc2ccc(-c3nc4ccccc4o3)cc2)cc1 | i
Cc1c(C#N)c(N)nc2c3c(sc12)NC(=O)CC3c1ccccc1F (centres undefined) | i
CCc1noc(-c2cn(C3CCN(C(=O)COc4ccc(F)cc4)C3)nn2)n1 (centres undefined) | i
COCCNC(=O)C[C@@H]1C[C@H]2O[C@H](CNCc3ccccc3C(F)(F)F)[C@@H](O)[C@H]2O1 | i
O=C(CSc1nc2ccccc2c(=O)[nH]1)Nc1cccc(Br)c1 | i
COc1cccc(CN2CCC3(CC2)NCCc2c3[nH]c3ccc(OC)cc23)c1 | 25µM*
Fc1cccc(/C=C/c2nc3cc(-c4ccccc4)ccc3o2)c1 | i
COc1ccc(-c2nc(SC(CC(=O)NCc3ccco3)c3ccccc3)n[nH]2)cc1 (centres undefined) | i
O=C(Nc1ccc2c(c1)OCCO2)N1CCC(Cc2nc(C3CC3)n[nH]2)C1 (centres undefined) | i
Cc1c(C(=O)N2CCN(c3ccccc3O)CC2)oc2c1C(=O)CC(C)(C)C2 | i
Cc1ccc(CC(=O)NC2CCN(c3cnn(C)c(=O)c3)CC2)cc1 | i
O=C(NCc1cccs1)c1nc(-c2ccc(F)cc2)c2cnccn12 | 40µM*
O=S(=O)(c1ccccc1)c1cnc2cc3c(cc2c1N1CCN(c2ccccc2)CC1)OCCO3 | i
SMILES | KDM5B inhibitor
Cc1cccc(-c2nc3n(CC(=O)N4CCCC4)c(C)cc(=O)n3n2)c1 | i
CC1=C[C@@H](CO)[C@H](C(C)C)C[C@H]1Cc1nnc(-c2ccc(N(C)C)cc2)o1 | 32µM*
CCN(CC(=O)NC(C)C)Cc1nc(-c2cccs2)oc1C | i
CC(C)n1nc(C(=O)NC2CCN(Cc3ccccc3)C2)c2ccccc2c1=O (centres undefined) | i
O=C(O)COCC(=O)N[C@H]1CCN2C(=O)c3cc(-c4ccc5c(c4)OCO5)ccc3NC(=O)[C@H]12 | i
O=C(NCCc1noc(-c2ccncc2)n1)C1CCCO1 (centres undefined) | i
Clc1ccc(CSc2nc3ncccc3[nH]2)cc1Cl | i
COc1ccc(CNC(=O)c2cc(=O)c(OCc3ccccc3F)co2)cc1 | i
Clc1cc(CNCc2cccs2)cc2c1OCCCO2 | i
CN(C)[C@@H]1CN(C2CCCCC2)CC[C@@H]1CO | i
CC1(C)Cc2c(cnn2-c2ccccc2)C(NC(=O)CCCN2CCCC2=O)C1 (centres undefined) | i
COc1ccccc1Oc1c(C)oc2cc(OCC(=O)NCc3cccs3)ccc2c1=O | i
S=C(NCCc1ccccc1)Nc1ccc(Cl)cc1NC(=S)NCCc1ccccc1 | i
Cc1ccccc1C(C)NC(=O)Cn1cnc2c1c(=O)n(C)c(=O)n2C (centres undefined) | i
CC1=C[C@@H](CNCCN(C)C)[C@H](C(C)C)C[C@H]1Cc1nnc(-c2ccc(C)cc2)o1 | i
Cc1noc2c(-c3cccnc3NCc3cnccn3)cc(-c3ccccc3)nc12 | 32µM*
O=C(NCCc1ccccc1)C1CC(=O)N(c2n[nH]c3cccc(F)c23)C1 (centres undefined) | i
CC(C)CNC(=O)c1cc(C2CC2)nc2c1c(C1CCCN1)nn2C (centres undefined) | 79µM*
Cc1c(C(=O)O)sc2ncnc(N3CCNC(C(=O)O)C3)c12 (centres undefined) | i
CC(C)Cn1c(COc2ccccc2Cl)n[nH]c1=S | i
CCOc1cc(/C=C2/NC(=O)NC2=O)ccc1OCc1ccc(Cl)cc1Cl | i
COc1ccc(C(=O)N[C@@H]2CCC[C@@H]2C(=O)NCCc2ccccn2)cn1 | i
Cc1ccc(-c2cc(C(=O)OCC(=O)NC(=O)NC(C)(C)C)c3ccccc3n2)o1 | i
O=C1N(c2ccccc2)c2ccccc2C12CCN(CC1CC1)C2 (centres undefined) | i
COc1ccc(S(=O)(=O)N2CCC(C(=O)NCc3cccnc3)CC2)cc1OC | i
SMILES | KDM5B inhibitor
Cc1ccc2c(CSc3n[nH]c(=O)n3C3CC3)cc(=O)oc2c1C | i
C#CCNC(=O)c1nc(-c2ccccc2)c2ccccn12 | 32µM*
CC1(COc2cccnc2)COc2ccc(C(=O)NC3CCC(O)CC3)cc2N1 (centres undefined) | 35µM*
CCOc1ccc(NC(=O)CN2CCN(CC(=O)Nc3ccc(N(C)C)cc3)CC2)cc1 | i
N#CCCNC12CC3CC(CC(C3)C1)C2 | i
Cc1cc(C)cc(NC(=O)C2CCCCC2)c1 | i
COc1cccc(CCC(=O)N2CCCCCC2CN2CCC(OC)CC2)c1 (centres undefined) | i
COc1cccc(Nc2ccc3c(n2)C(C)(C(=O)NCc2cccs2)CN(C)C3)c1 (centres undefined) | 28µM*
Cc1ccc(NC(=O)c2cccc(N(C)C)c2)c(C)c1 | i
CSc1ccccc1NC(=O)c1ccc(F)c(F)c1 | i
COc1ccc2[nH]cc(C(C(=O)O)N3CCN(C4=Nc5ccccc5Oc5ccccc54)CC3)c2c1 (centres undefined) | i
COc1ccccc1N1CCN(C(=O)c2noc3c2CCc2sccc2-3)CC1 | i
c1cncc(-c2nnc([C@H]3CCN(C4CCOCC4)C3)o2)c1 | i
CNC(=O)c1ccc(-c2nc(CN3CCN(C(=O)Nc4ccc(OC)cc4OC)CC3)c(C)o2)cc1 | i
Cc1ccc(-c2nc3cnccn3c2NCCC(=O)N(C)C)cc1 | 28µM*
CC1(COc2ccccc2)COc2ccc(C(=O)NCc3cccs3)cc2N1 (centres undefined) | 32µM*
CSC1=N/C(=C\c2cccc(Cl)c2Cl)C(=O)S1 | i
CCOCCOc1cccc(N)c1 | i
Cc1ccc2oc(C(=O)Nc3ccc4c(c3)NC(=O)C(C)O4)cc(=O)c2c1 (centres undefined) | i
Fc1ccc(-c2cnc(CSc3nnc(N4CCCC4)s3)o2)cc1 | i
Nc1nc(Nc2ccccc2)sc1C(=O)c1ccc(Cl)cc1 | i
